Screens (PubChem)
This is a sample that favours compounds with a hit; in the whole collection about 28% have one here.
CD11b adhes inh: CD11b/CD18-fibrinogen binding inhibition | P05107+P11215 | K562 CD11b/CD18 adhesion to fibrinogen, ATPlite luminescence; Mn2+ added to activate the integrin | inhibition, % at 10 µM | 93,000 tested, 0.54% active | AID 1497;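 active means primary inhibition of 50% or more at 10 µM, then 40% or more on retest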
CYP2C19 act: activators of human cytochrome P450 2C19. P33261. recombinant CYP2C19, luciferin-H EGE luminescence; stronger effect = higher value; 0 = fully inhibited enzyme, 1 = untreated enzyme. activation factor at 5 µM. 96,000 tested, under 10 active;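 active means activation factor of at least 2 at 5 µM in the primary screen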;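 further: 0 = wells with 2.5 mM tranylcypromine and 1 = vehicle-only wells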
Target sequence (P33261 whole entry, looked up): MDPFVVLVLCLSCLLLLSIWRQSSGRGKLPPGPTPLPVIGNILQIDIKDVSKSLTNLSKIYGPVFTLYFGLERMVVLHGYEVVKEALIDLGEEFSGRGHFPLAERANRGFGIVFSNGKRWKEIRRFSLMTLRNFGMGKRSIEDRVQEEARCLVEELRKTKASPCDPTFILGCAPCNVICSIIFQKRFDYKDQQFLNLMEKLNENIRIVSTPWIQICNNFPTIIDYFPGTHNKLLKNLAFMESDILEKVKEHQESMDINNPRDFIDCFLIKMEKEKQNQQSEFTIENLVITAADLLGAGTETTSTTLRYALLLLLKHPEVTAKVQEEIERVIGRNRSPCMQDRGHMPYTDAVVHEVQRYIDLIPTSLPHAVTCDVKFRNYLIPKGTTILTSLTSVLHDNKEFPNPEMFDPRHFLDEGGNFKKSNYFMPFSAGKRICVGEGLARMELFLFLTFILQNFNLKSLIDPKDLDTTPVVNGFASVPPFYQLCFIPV
CYP2C9 inh: human CYP2C9 inhibition | inhibition, % at 5 µM | CYP2C9 Supersomes, luciferin-H conversion, luminescence | P11712 | 96,000 tested, 20% active;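 active means blocking of liver enzyme CYP2C9 beyond about 50% at 5 µM, limit read from the data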
Mac1 fbg enh: increases human CD11b/CD18 adhesion to fibrinogen. P05107+P11215. K562 CD11b/CD18 adhesion to fibrinogen, ATPlite luminescence. activation, % at 10 µM. 93,000 tested, 0.07% active. AID 1499;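 active means 10 µM primary screen giving 50% or more activity, confirmed by 40% or more on retest at that dose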
CYP2C19 inh: blocks human cytochrome P450 2C19. inhibition, % at 5 µM. AID 778. CYP2C19 Supersomes, luciferin-H EGE luminescence, 30 min. P33261. 96,000 tested, 21% active;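 active means CYP2C19 inhibition above a set limit at 5 µM in the primary screen, cut at about 50% in these data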;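 further: plate controls were negative control wells for no effect and 2.5 mM tranylcypromine positive control for full effect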
CYP2C9 act: CYP2C9 (human) activation | recombinant CYP2C9, luciferin-H conversion, luminescence; stronger effect = higher value; factor 1 = untreated enzyme, 0 = blocked | activation factor at 5 µM | 96,000 tested, 1.4% active;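 active means activation factor of 2 or more for CYP2C9 at a 5 µM dose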;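 further: 0 = sulfaphenazole-blocked wells and 1 = vehicle-only wells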
* hit, by the source's call; x = no result given.

SMILES | CD11b adhes inh | CYP2C19 act | CYP2C9 inh | Mac1 fbg enh | CYP2C19 inh | CYP2C9 act
C/C(=N\N=C(/N)SC1CC(=O)N(c2ccc(Br)cc2)C1=O)c1cccs1 (configuration not stated) | 9 | 0.9 | 48 | 6 | 13 | 0.5
CCOC(=O)N1CCN(C(=O)COc2ccc3c(c2)C(=O)CC2(CCN(C(C)=O)CC2)O3)CC1 | 18 | 1.2 | 13 | -3 | -17 | 0.9
c1csc(CSc2nc3ccccc3s2)c1 | -7 | 0.6 | 9 | 0 | 45 | 0.9
Cc1ccc(N(CC(=O)Nc2ccccc2C(=O)NCc2ccco2)S(=O)(=O)c2ccccc2)cc1C | -6 | 0.1 | 98* | -1 | 92* | 0
Cc1c(OC(=O)CNC(=O)OC(C)(C)C)ccc2c3c(c(=O)oc12)CCC3 | -8 | 0.6 | -173 | 5 | 41 | 2.7*
Cc1occc(=O)c1OC(=O)Nc1ccccc1 | -9 | 1.1 | -13 | 0 | -15 | 1.1
Cc1c(CCO)c(=O)n(-c2ccccc2)n1S(=O)(=O)c1ccc(Cl)cc1 | 2 | 0.3 | 47 | -5 | 70* | 0.5
Cc1ccccc1-n1nc(C)c2cc(C(=O)N3CCN(S(=O)(=O)c4ccc(F)cc4)CC3)sc21 | 8 | 0.9 | 75* | -2 | 11 | 0.2
COc1ccc(NC(=O)/C(Cl)=C(/Cl)S(=O)(=O)Cc2ccccc2)cn1 | 7 | 0.5 | 50 | -1 | 46 | 0.5
CC1=CC(C)(C)N(C(=O)CSc2nnc(-c3ccc(C)cc3)o2)c2ccc(C)cc21 | 24 | 0 | 95* | -1 | 96* | 0.1
O=C(OCc1ccc(Cl)c(Cl)c1)c1cnccn1 | -16 | 0.4 | 6 | 4 | 61* | 0.9
C=CCn1c(SCC(=O)NCc2ccc3c(c2)OCO3)nnc1C1CCCCC1 | 2 | 0.5 | 58* | -3 | 53* | 0.4
O=C(CSc1nnc(-c2ccc(O)cc2)n1Cc1ccco1)c1cccs1 | -2 | 0.3 | 78* | 0 | 65* | 0.2
COCCn1c(C)cc(C(=O)CSc2nc3ccccc3c(=O)[nH]2)c1C | -6 | 0.7 | -80 | -4 | 25 | 1.8
COc1cccc(N(CC(=O)Nc2ccc3c(c2)OCO3)S(=O)(=O)c2ccccc2)c1 | -4 | 0.9 | 71* | 0 | 7 | 0.3
CCC(CC)C1C(C#N)=C(N)Oc2n[nH]c(-c3ccccc3)c21 (configuration not stated) | 3 | 0.4 | -22 | -4 | 57* | 1.2
CCOC(=O)c1sc(NS(=O)(=O)c2ccccc2Cl)nc1C | 9 | 0.5 | 96* | -1 | 52* | 0
CSc1ccc(S(=O)(=O)Nc2ccc(NC(C)=O)cc2)cc1 | 8 | 0 | 94* | -1 | 100* | 0.1
CC1CCN(C(=O)CCCOc2cc(=O)n(C)c3ccccc23)CC1 | -25 | 0.5 | -27 | -2 | 50* | 1.3
Cc1sc2ncnc(OCC(=O)N3CCN(S(=O)(=O)c4ccc(Cl)cc4)CC3)c2c1C | -24 | 0.3 | 83* | 9 | 75* | 0.2
Cc1cccc(N2CCN(C(=O)CCCn3c(=S)[nH]c4cc5c(cc4c3=O)OCO5)CC2)c1C | 8 | 0.7 | 59* | 17 | 32 | 0.4
Cc1c(NC(=O)C2CCCN(S(=O)(=O)c3cnc[nH]3)C2)c(=O)n(-c2ccccc2)n1C (configuration not stated) | 9 | 1.1 | -7 | 0 | -10 | 1.1
O=C1c2oc3ccccc3c(=O)c2C(c2cccnc2)N1Cc1ccco1 (configuration not stated) | -13 | 0.9 | 18 | 0 | 5 | 0.8
Oc1ccc(C=Nc2ccccc2-c2nc3ccccc3[nH]2)cc1 | 25 | x | x | -2 | x | x
COc1ccc(C2NC(=O)NC(O)(C(F)(F)F)C2C(=O)c2ccccc2)cc1OC (configuration not stated) | -2 | 0.9 | 18 | -2 | 9 | 0.8
SMILES | CD11b adhes inh | CYP2C19 act | CYP2C9 inh | Mac1 fbg enh | CYP2C19 inh | CYP2C9 act
COc1ccc(CCNC(=O)C2CCCN(S(=O)(=O)c3cnc[nH]3)C2)cc1OC (configuration not stated) | -16 | 0.3 | 71* | -2 | 73* | 0.3
O=C(NCc1cccs1)Nc1ccc2c(c1)OCO2 | x | 0.5 | 17 | x | 52* | 0.8
CC(NC(=O)CSc1ncccn1)c1ccccc1 (configuration not stated) | 9 | 0.2 | 7 | -1 | 78* | 0.9
CC1CCCC(C)N1NC(=O)c1ccc(Cl)c(S(N)(=O)=O)c1 (configuration not stated) | 7 | 1.3 | -4 | -4 | -25 | 1
Cc1cc(Nc2ccccc2)nn1C(=O)c1ccc(Cl)cc1 | -1 | 1.1 | 55* | 0 | -10 | 0.5
CCn1c(CCNC(=O)c2ccc(Cl)c(Cl)c2)nnc1SCCOc1ccc(OC)cc1 | 12 | 0.9 | 22 | -7 | 13 | 0.8
CC(C)Cn1c(N)c(S(=O)(=O)c2cccs2)c2nc3ccccc3nc21 | -5 | 0.8 | 65* | 4 | 20 | 0.3
COc1ccc(/C=N/n2cncn2)cc1COc1ccc(NC(C)=O)cc1 | 14 | 0.4 | 69* | -1 | 61* | 0.3
COC(=O)C1=C(N)N(c2ccc(F)cc2)C2=C(C(=O)CCC2)C1c1ccc2c(c1)OCO2 (configuration not stated) | -19 | 1.1 | -6 | 1 | -9 | 1.1
O=C(c1cc2ccccc2o1)N1CCN(c2ccccc2Cl)CC1 | -18 | 0.6 | 44 | 0 | 44 | 0.6
CCc1nnc(NC(=O)[C@@H]2CCCN2S(=O)(=O)c2ccc3c(c2)OCCO3)s1 | -8 | 0.8 | 45 | -5 | 16 | 0.6
COc1ccc(Nc2nc(NCc3ccco3)nc(N/N=C/c3ccccc3F)n2)cc1 | -4 | x | x | 6 | x | x
COc1nc(N2CCOCC2)nc(-n2cccc2)n1 | x | 1 | 11 | x | -2 | 0.9
COc1cc(C(Nc2ccc3c(c2)OCO3)C(=O)NC2CCCCC2)cc(OC)c1OC (configuration not stated) | -37 | 0.3 | 28 | 15 | 74* | 0.7
O=C(Nc1ncc(Cc2ccccc2)s1)C1COc2ccccc2O1 (configuration not stated) | 4 | 0.9 | 1 | -2 | 5 | 1
CCOc1ccc(NC(=O)C(C)Oc2ccccc2C(=O)Nc2ccc(C)c(Cl)c2)cc1 (configuration not stated) | 26 | x | x | -3 | x | x
Clc1ccc(SCc2cc(-c3ccc(Cl)cc3)on2)cc1 | 19 | 1 | 20 | -2 | 2 | 0.8
COCCCn1c(SCC(=O)N2CC(=O)Nc3ccccc32)nnc1-c1ccoc1C | 0 | 1 | 14 | 28 | 5 | 0.9
O=C(Nc1ccc(OCC(F)(F)C(F)F)c(C(F)(F)F)c1)c1ccccc1O | 104 | 0.7 | -29 | -9 | 26 | 1.3
CCn1c(CNc2ccc(Cl)cc2)nnc1SCc1ccccc1 | 10 | 0.3 | 77* | 3 | 66* | 0.2
CCCCN(CCCC)CC(O)CN(c1cc([N+](=O)[O-])ccc1OC)S(=O)(=O)c1ccccc1 (configuration not stated) | 11 | x | x | -3 | x | x
CC(C)C1=NN(C(=O)c2ccccc2)C(O)(C(C)(C)C)C1 (configuration not stated) | -14 | 0.8 | 5 | 6 | 16 | 0.9
Cc1ccc[n+](CC(=O)Nc2cc(C(F)(F)F)ccc2Cl)c1 | -5 | 0.9 | -10 | 2 | 15 | 1.1
CCOC(=O)c1c(NC(=O)CSc2nncs2)sc(C)c1C | x | 0.8 | -22 | x | 24 | 1.2
Cc1cc2nc(-c3ccc(SCC(=O)Nc4ccc5c(c4)OCCO5)nc3)[nH]c2cc1C | x | 0.7 | 78* | x | 31 | 0.2
c1ccc(CN(Cc2ccco2)C(c2ccncc2)c2nnnn2C2CCCC2)cc1 (configuration not stated) | -20 | 0 | 98* | -2 | 98* | 0
COc1ccc(NC(=O)c2cccc(OC(F)F)c2)cc1Cl | 7 | 0.3 | -13 | -2 | 69* | 1.1
